Assay results taken from the supplement of paper PMC6555819.

tested on: RARb homodimer (NR concentration 270 nM); assay: PBM binding z-score (relative to random genomic background probes); higher = stronger binding; sequences stand for … in GC…GCGATTGACAGCGTAGAATGAAGG
Method in brief: (§1)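 Custom Agilent 4×180K protein-binding microarrays carried double-stranded probes, each with a 34-nt variable region. These regions held direct-repeat seeds, single-nucleotide variants, half-site ablations and random human genomic background sequences. Ligand-free nuclear receptor dimers were incubated on the arrays for 1 h, antibodies against each partner (one per run) detected binding, and scanned fluorescence was regression-normalized. Binding z-scores take the random background probes as reference.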

Sequence	PBM binding z-score
GCGGCTAGGTCAGGTTGGTCAGCTAACGGGTACG	2.8
TCTAGCAGGCCAGAGGGTCACTCATGAGGTACGG	2.62
ACTTACGGGTCAACGAGGTTATCGCACGCGTATA	3.52
CTCGAAAAGTCGGTTGAGGTGAGTATACGGATAA	0.0667
AGATTGAGGTTATTAAGATCAGGGAATTGCGGTC	1.06
CATACAGGGTCAGCTAGGCCAGAGGAGGGACGGC	3.12
GCTTGCAGGCCATTTGGGTCACTCAATGACGGGC	1.87
TATACAGGGTCAAATGCCAGAGTACGAATGTCGA	3.11
TGAATGAGGTTAAGGATCAGGGAACGTGGCGTCG	0.892
TAGCCTAGGTCATGCGGGCCAGTGTAGTGTCGGC	3.06
CGAGACAGGTGAGAAGGTAACTCAGCCTCGATTA	0.319
CCTAATTGGTCAAGGTCACACACGCTATAGGTAC	4.67
CAAACTAGGTCACAGAGGTAAAAGTCCGTGCGTA	3.54
CCGAGTAGGTTATGGGGAATTCAGGCAACGGTGA	0.783
GCGACTGGGGCATCAGAAGGTTACCATAACTTAA	1.73
TCTATTAGTTGAAGGGCAACTGACGAGTCCGTTT	1.26
TGAATGAGGTTACAAGATCAGGGAACGTTGCAAA	0.458
TCTTGTAGATCAAAGGTTAAGAATGCCGAAGCCT	1.48
ATCGAAAGGTCGACGAGGTGAATATACACCGTTT	2.97
CATACAGGGTCAGCTAGGCCAGAGTGGGGACGGC	3.76

Sequence	PBM binding z-score
TCATATAGATAAAGGTGAAAGTCGAACGATATGA	1.08
CTAGAAAGGTCGGTTGAGGTGAGTATACGGATAA	2.53
TCATATAGGTAAAAGTTGAAAGTCGGTGTGGTAA	0.645
TGAATGAGGTTGAAGATCAGGGAACGTGGCGTCG	-0.485
AAATGTAGGTTACATCCGGGTCATTCAGGCTATG	2.82
GCATATAGGTAATCCAAGGTGAAAGTCCGATTGT	0.964
CCTTACGGGTCACTGAAAGGTTATAGCATTTGGA	4.08
GCGACTGGGGCAAACCAGGTTACCATAAGGTTGG	1.29
AGTCAAAGTTCATCTAGGTAACGTCAGATATGCT	3.92
TCTTGTAGATCAATAGAGGTTATGAAAGTGCGCT	1
TCATATAGGTAAAAGCTGAAAGTCGGTGTGGTAA	-0.59
GGGACTGGGGCAAAGCAGGTTACCATAAGGTTGG	1.75
CTCGAAAGGTCGTGCTCAGGTGAGAATACCAAAC	2.73
TCGAGAAGGTTAGTCGGGGCATTCAGCCAACATA	0.99
TCTTCTAGATCAAAGGTTAAGAAAGCCGAAGCCT	1.54
ATATGTAGGTTAGCTGGGGTCGTTCAGACTAGGC	1.8
AGAATGAGGTTACCAAAGATAAGGGAAACGCTTG	0.456
CCTCGGAGGACAGAAGCTCAGAGCTGTCCGCTTT	-0.763
GATACAGGGACAAGGCCAGAGTACGCGTATTGAT	0.843
GTTAGTTGGTCAGTAAAAGGTCACACACCGGTCG	5.25

tested on: RARg:RXRa (NR concentration 270 nM, RXRa partner concentration 90 nM); assay: as above
Method in brief: as §1

Sequence	PBM binding z-score
GCGGCTAGGTCAGGTTGGTCAGCTAACGGGTACG	2.47
TCTAGCAGGCCAGAGGGTCACTCATGAGGTACGG	2.59
ACTTACGGGTCAACGAGGTTATCGCACGCGTATA	5.86
CTCGAAAAGTCGGTTGAGGTGAGTATACGGATAA	0.446
AGATTGAGGTTATTAAGATCAGGGAATTGCGGTC	1.07
CATACAGGGTCAGCTAGGCCAGAGGAGGGACGGC	4.3
GCTTGCAGGCCATTTGGGTCACTCAATGACGGGC	1.31
TATACAGGGTCAAATGCCAGAGTACGAATGTCGA	5.88
TGAATGAGGTTAAGGATCAGGGAACGTGGCGTCG	1.97
TAGCCTAGGTCATGCGGGCCAGTGTAGTGTCGGC	3.69
CGAGACAGGTGAGAAGGTAACTCAGCCTCGATTA	0.434
CCTAATTGGTCAAGGTCACACACGCTATAGGTAC	4.73
CAAACTAGGTCACAGAGGTAAAAGTCCGTGCGTA	4.87
CCGAGTAGGTTATGGGGAATTCAGGCAACGGTGA	0.446
GCGACTGGGGCATCAGAAGGTTACCATAACTTAA	1.74
TCTATTAGTTGAAGGGCAACTGACGAGTCCGTTT	0.617
TGAATGAGGTTACAAGATCAGGGAACGTTGCAAA	1.79
TCTTGTAGATCAAAGGTTAAGAATGCCGAAGCCT	1.72
ATCGAAAGGTCGACGAGGTGAATATACACCGTTT	4.55
CATACAGGGTCAGCTAGGCCAGAGTGGGGACGGC	4.58

Sequence	PBM binding z-score
TCATATAGATAAAGGTGAAAGTCGAACGATATGA	1.29
CTAGAAAGGTCGGTTGAGGTGAGTATACGGATAA	2.76
TCATATAGGTAAAAGTTGAAAGTCGGTGTGGTAA	0.703
TGAATGAGGTTGAAGATCAGGGAACGTGGCGTCG	0.258
AAATGTAGGTTACATCCGGGTCATTCAGGCTATG	3.7
GCATATAGGTAATCCAAGGTGAAAGTCCGATTGT	0.387
CCTTACGGGTCACTGAAAGGTTATAGCATTTGGA	6.85
GCGACTGGGGCAAACCAGGTTACCATAAGGTTGG	0.596
AGTCAAAGTTCATCTAGGTAACGTCAGATATGCT	5.76
TCTTGTAGATCAATAGAGGTTATGAAAGTGCGCT	1.01
TCATATAGGTAAAAGCTGAAAGTCGGTGTGGTAA	-0.0558
GGGACTGGGGCAAAGCAGGTTACCATAAGGTTGG	0.941
CTCGAAAGGTCGTGCTCAGGTGAGAATACCAAAC	5.24
TCGAGAAGGTTAGTCGGGGCATTCAGCCAACATA	0.634
TCTTCTAGATCAAAGGTTAAGAAAGCCGAAGCCT	1.99
ATATGTAGGTTAGCTGGGGTCGTTCAGACTAGGC	1.66
AGAATGAGGTTACCAAAGATAAGGGAAACGCTTG	1.85
CCTCGGAGGACAGAAGCTCAGAGCTGTCCGCTTT	-0.638
GATACAGGGACAAGGCCAGAGTACGCGTATTGAT	0.288
GTTAGTTGGTCAGTAAAAGGTCACACACCGGTCG	5.67
